Screening data (PubChem BioAssay)
D3 ag: agonists of human D3 dopamine receptor; 0.58% of 410,000 active; P35462; max activation, %; D3R DiscoveRx beta-arrestin cells, luminescence, 90 min; in the data active = max activation above about 30%; also: 0% is about no effect
Target sequence (P35462 whole entry, looked up): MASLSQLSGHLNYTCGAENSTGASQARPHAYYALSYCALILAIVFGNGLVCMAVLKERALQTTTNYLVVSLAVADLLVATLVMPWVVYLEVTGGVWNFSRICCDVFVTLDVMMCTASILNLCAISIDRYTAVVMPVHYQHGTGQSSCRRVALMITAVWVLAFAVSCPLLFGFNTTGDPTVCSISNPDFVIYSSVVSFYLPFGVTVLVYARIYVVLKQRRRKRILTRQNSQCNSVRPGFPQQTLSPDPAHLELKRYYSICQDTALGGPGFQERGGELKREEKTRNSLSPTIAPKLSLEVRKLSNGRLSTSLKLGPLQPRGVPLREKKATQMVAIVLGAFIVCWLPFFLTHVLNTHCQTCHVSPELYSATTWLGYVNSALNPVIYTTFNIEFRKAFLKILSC
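Agonist-mode cell screen: cells plated at 1500/well and incubated overnight at 37 °C, then exposed to library compounds for 90 min at 37 °C. Detection reagent was added for 30–60 min at room temperature, and luminescence was read.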
GRP78 ERSR act: inducers of ER stress response in human glioma cells | 0.02% of 420,000 active | U87-MG GRP78 promoter luciferase reporter, 16 h | Potency, µM, for the others: at the top dose activation, usual class: activators; also: potency is read from the fitted curve at half-maximal effect; series mostly up to about 76 µM; % of control where 0% means no effect; nearly all actives have a fitted effect of over 35% in size
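Stably transfected U87-MG glioma cells carrying a GRP78-based luciferase sensor; 16 h compound incubation. Luminescence end-point read 10 min after Bright-Glo addition at room temperature.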
Nrf2 ARE act: activators of Nrf2 (ARE) signaling. AREc32 ARE-luciferase reporter (MCF7-derived line), luminescence, 24 h. Potency, µM (top dose mostly 46.1 µM), for the others: top-dose activation, hits mostly activators. 0.31% of 410,000 active. AID 624171; also: potency is read from the fitted curve at half-maximal effect; % of control where 0% means no effect; nearly all actives have a fitted effect of over 65% in size
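Luminescent ARE reporter assay in AREc32_Fluc cells: overnight plating at 37 deg C, 24 hr compound incubation, Steady-Glo added, 30 min RT before reading.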
D3 antag: blocks the human D3 dopamine receptor | D3R cells, DiscoveRx beta-arrestin luminescence, antagonist mode; stronger effect = lower value | P35462 | 2.5% of 360,000 active | max response, negative = inhibition, %; in the data active = max response below about -50%; inconclusive = no clear call, values can overlap the other calls; also: % is scaled to controls: 0 for no effect and ±100 for the full control effect
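Cells expressing the human receptor were seeded at 1500 cells/well, incubated overnight at 37 degrees C in 5% CO2, then exposed to library compounds with dopamine controls for 90 minutes at 37 degrees C before luminescent detection.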
Active calls of the source: *; u = inconclusive; x = no result shown; [ ] = remark or other dose. Sampled rows, rich in hits. Any-hit rate of the full collection: about 3%. Unless noted, calls follow the shape of the dose curve; as a rule, active = well fitted curve in the direction sought with a large enough effect; inconclusive = small, poorly fitted or top-dose-only effect, or another doubt; inactive = no such curve, though single readings can be large; an effect the other way counts as inactive or inconclusive.

SMILES | D3 ag | GRP78 ERSR act | Nrf2 ARE act | D3 antag
COc1cc2c(cc1OC)CN(Cc1ccc(F)cc1)CC2 | -27.2 | 1.2% | 0.0% | -30.0
Cc1ccc2c(c1)-c1c(ssc1=S)C(C)(C)N2C(=O)c1ccco1 | -26.0 | -4.0% | 0.0% | -61.8*
Cc1ccccc1C1(CC(=O)N2CCCCC2c2cccnc2)CC(=O)N(C2CCCC2)C1=O (configuration not stated) | x | -2.3% | x | x
Cc1ccc(NS(=O)(=O)c2ccc(C)c(C(=O)Nc3ccc(S(=O)(=O)Nc4onc(C)c4C)cc3)c2)cc1 | -2.0 | -3.9% | -0.7% | 2.9
CCC1CN(CCNC(=O)c2ccnc(Cl)c2)Cc2cc(OC)ccc2O1 (configuration not stated) | x | -3.6% | x | x
Cc1ccc(Cl)cc1N1CCN(C(=O)c2cc3c(=O)[nH]c4ccccc4c3n2C)CC1 | 70.8* | -4.6% | -0.3% | 23.5
O=C1NC(CCc2ccccc2)C(=O)N1Cc1ccc(Br)cc1 (configuration not stated) | 0.5 | -2.3% | 0.1% | -71.4*
Cn1cc(/C=C/c2ccc3ccccc3n2)c2ccccc21 | x | 4.0% | x | x
CCC(Sc1nc(C)cc(C)n1)C(=O)Nc1cc(C)on1 (configuration not stated) | -0.2 | -0.9% | 0.1% | -52.8*
COc1cc(/C=C2\COC/C(=C\c3cc(OC)c(OC)c(OC)c3)C2=O)cc(OC)c1OC | -11.8 | -15.0% | -2.7% | -62.7*
Cc1nccn1C[C@@H]1CCc2c(c3ccccc3n2C)C1=O | -37.6 | -3.7% | -1.4% | -79.1*
Cc1[nH]n(-c2ccccc2)c(=O)c1/C=N/n1c(C)nc2ccccc2c1=O | 4.0 | -3.5% | 1.9% | -52.0*
CC(C)(C)n1nnnc1C(c1ccccc1)N1CCN(C(=O)c2ccco2)CC1 (configuration not stated) | 55.8* | x | 0.1% | 0.0
O=S1(=O)CC(N2CCC(Cc3ccccc3)CC2)CN1C1CCCCC1 (configuration not stated) | -9.3 | -3.3% | -0.5% | -78.0*
CCN(Cc1ccncc1)Cc1ccc2c(c1)CN(C(=O)c1cccc3c(C)c(C)[nH]c13)CCO2 | x | -5.6% | x | x
Cc1cccc(CNC(=O)c2cnn(-c3nccc(-c4cc5ccccc5o4)n3)c2C2CC2)n1 | x | -1.8% | x | x
COC(=O)c1sccc1S(=O)(=O)N1CCC(n2c(CC3CCCC3)nc3cccnc32)CC1 | x | -3.9% | x | x
CCOc1ccccc1N1CCN(Cc2ccc(Br)s2)CC1 | 7.2 | -3.5% | 0.2% | -95.1*
CNC(=S)N/N=C/c1ccccc1Cl | 0.6 | 3.5% | 3.1% | -5.0
Cc1ccc(C(C)C)c(OCCCN(C)Cc2ccccc2)c1 | -14.2 | -5.0% | 2.6% | -61.4*
Cc1cccc(CC(=O)NCc2nc3cccnc3n2Cc2ccc(F)cc2)c1 | -5.8 | -3.7% | 0.7% | x
Cc1cccnc1C(NC(=O)C1CCN(CCCc2ccccc2)CC1)c1ccc(Cl)cc1 (configuration not stated) | -16.1 | -4.5% | 6.9% | -77.8*
Cc1c(C(=O)NC2CC2)oc2ccccc12 | -1.5 | -1.3% | 3.2% | -1.8
COc1cc(N(C)C)c(OC)cc1/C=C/c1ccnc2ccccc12 | x | 1.8% | x | x
O=C(c1ccccc1)c1coc2ccc(O)c(Cl)c12 | -2.3 | 14.4% | 9.2% | -52.3*
SMILES | D3 ag | GRP78 ERSR act | Nrf2 ARE act | D3 antag
CCOc1ccccc1C1c2[nH]c3ccccc3c2C[C@H]2C(=O)N(C3CCN(Cc4ccccc4)CC3)CC(=O)N12 (some centres not stated) | -37.8 | -3.4% | -0.6% | -104.8*
O=C(N/N=C/C=C\c1ccccc1[N+](=O)[O-])c1cccs1 | -16.5 | 2.5% | 14.8% | -63.9*
CCOc1ccc(CCNC(=O)COC(=O)c2ccc(OC(C)C)cc2)cc1OCC | 0.6 | 1.0% | 0.3% | -53.1*
COc1ccc(C(CNS(=O)(=O)c2ccc(NC(C)=O)c(OC)c2)N2CCCC2)cc1 (configuration not stated) | -2.0 | 0.2% | 0.5% | -53.9*
C(=C\c1ccnc2ccccc12)/c1ccc(N2CCOCC2)cc1 | x | -1.7% | x | x
CC[C@@H](C)[C@H](NC(=O)OC(C)(C)C)c1nnc(S(=O)(=O)Cc2cc(C)ccc2C)o1 | -8.1 | -17.9% | -3.8% | -79.4*
Cc1cccc(NC(=O)CCCCCn2c(=O)[nH]c3ccsc3c2=O)c1 | -2.4 | -0.8% | 0.5% | x
CC(C)COc1ccc(-c2nnc(-c3ccncc3)o2)cc1 | 8.7 | u | 2.9% | 51.9
Cc1c(C(=O)Nc2ccccn2)oc2ccccc12 | -1.1 | 0.3% | u | 7.3
O=C(NNC(=O)c1cccc(Br)c1)Nc1ccc(Cl)cc1 | -15.7 | -4.0% | 2.1% | -66.7*
Cc1ccc(CCNC(=O)c2cc(S(=O)(=O)N3CCCC3)cn2C)cc1 | -1.2 | -1.8% | -0.6% | -145.2*
Cc1cc(C)c2c(CC(=O)N(Cc3ccc(Cl)cc3)Cc3ccco3)coc2c1 | -14.5 | x | 5.1% | x
C=C[C@@]1(C)CC(=O)[C@]2(O)[C@@]3(C)[C@H](O)CCC(C)(C)[C@@H]3[C@H](O)[C@H](OC(C)=O)[C@@]2(C)O1 | x | -3.8% | x | x
COc1cccc(NC(=O)CNC(=O)Cn2c(C)cc3ccccc3c2=O)c1 | 8.0 | -2.4% | -0.6% | x
CCOc1cccc2sc(N(CCN(C)C)C(=O)c3ccc4c(c3)OCCO4)nc12 | -18.6 | -6.6% | 0.3% | -66.4*
CCCCCc1ccc(C(=O)CCCC)c(=S)[nH]1 | 30.5* | -5.8% | 6.8% | -25.8
Fc1ccc(-c2nnc(CN3CCN(c4ccccn4)CC3)o2)cc1 | 80.1* | -2.6% | 0.5% | x
Cc1c(NC(=O)c2ccc(F)cc2)c(=O)n(-c2ccccc2)n1C | 3.7 | 0.2% | 3.6% | -15.8
CCn1c(SCC(=O)NNC(=O)Cc2ccccc2)nnc1-c1ccccc1 | -10.4 | -1.5% | 0.3% | -51.4*
CC/C(=C\c1ccc(C(=O)OC)cc1)c1cc(OC)cc2oc3ccccc3c12 | x | -1.0% | x | x
O=C(C[n+]1cccc(Br)c1)c1ccc(Br)cc1 | x | -2.0% | x | x
COc1ccc(CCNC(=O)c2cc(C(=O)c3cc(C)ccc3O)cn(CCc3ccc(OC)cc3)c2=O)cc1 | 30.7* | 1.3% | 3.6% | 67.0
Cc1c(Br)cnc2ccccc12 | x | -1.2% | x | x
COc1ccc(NS(=O)(=O)c2cccc(C(=O)N/N=C/c3cccs3)c2)cc1 | -18.5 | -2.7% | 2.8% | -52.3*
O=C(NCCN1CCOCC1)c1cccs1 | -0.2 | 2.0% | 2.3% | 9.9
COC(=O)C1CCN(Cc2ccc3c(c2)CN(C(=O)c2sc(C)nc2C)CCO3)CC1 | x | -4.6% | x | x
